Data on 16 compounds can be found in PubChem BioAssay.

Each structure is given as a SMILES string. Calls of active or inactive are those of the source.

The nature of assay [1]: anti-His antibody binders, primary screen, artefact control for SMM control protein annotation, biochemical, small-molecule microarray, 635 nm fluorescence (AID 1128).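 Further: score merges feature fluorescence with signal-to-noise for each printed compound spot.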 The settings on record: anti-His Alexa647 antibody binding, higher = more signal.
Assay [2] relates to Human papillomavirus type 1a E7 protein (residues 1-88). Put plainly: HPV1a E7 small-molecule binders, primary screen, biochemical, small-molecule microarray, residues 1-88, 635 nm (AID 1129). Particulars: small-molecule microarray binding, fluorescence 635 nm; higher = more signal.
The target of assay [3] is Focal adhesion kinase 1 (Homo sapiens) (UniProt Q05397). The experiment in a line: small-molecule microarray binders of FAK, primary screen, biochemical, 635/667 nm fluorescence, BSA, DTT (AID 1130).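 Further: composite of spot emission at 667 nm and signal to noise over triplicate slides.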 Particulars: PTK2 binding, 635 nm fluorescence, higher = more signal.
Assay [4] deals with Fibrinogen (Alexa647-labelled). Put plainly: fibrinogen binders on compound microarrays, profiling panel, artefact control for SMM control-protein annotation, biochemical, small-molecule microarray, 635/667 nm fluorescence (AID 1131).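 Further: z-score merges 667 nm fluorescence with per-spot signal-to-noise over triplicate slides.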 The settings on record: fibrinogen-A647 binding fluorescence, higher = more signal.
The target in assay [5] is Follistatin (Homo sapiens) (UniProt P19883). Put plainly: follistatin binders on small-molecule microarrays, primary screen, biochemical, small-molecule microarray, 635/667 nm fluorescence (AID 1132). Particulars: FST binding, 635 nm fluorescence, higher = more signal.
The target in assay [6] is Fibroblast growth factor 2 (Homo sapiens) (UniProt P09038). The experiment in a line: FGF2 binders on small-molecule microarrays, primary screen, biochemical, small-molecule microarray, 635/667 nm fluorescence (AID 1133). Particulars: small-molecule microarray binding, FGF2, fluorescence 635/667; higher = more signal.
Assay [7] is described as follows: mitochondrial membrane potential change in A549 cells, profiling panel, cell-based, JC-1 fluorescence, basal, 24 h, 100 nL (AID 1138).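 Further: A549 lung adenocarcinoma cells under basal conditions with no added stimulus; test concentration not given here.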 Particulars: higher = more signal.
For assay [8], the system named is Lefty1. Put plainly: Lefty1 binders on small-molecule microarrays, primary screen, biochemical, small-molecule microarray, 635/667 nm fluorescence (AID 1139). The settings on record: small-molecule microarray binding, fluorescence 635/667; higher = more signal.
The test system of assay [9] is wheat germ agglutinin (Triticum aestivum), Alexa647-labelled. The experiment in a line: wheat germ agglutinin binders on compound microarrays, profiling panel, artefact control for SMM control-protein annotation, biochemical, small-molecule microarray, 635/667 nm fluorescence (AID 1140).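 Further: score merges 667 nm feature emission with signal to noise over triplicate slides.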 Particulars: WGA-A647 binding, 635 nm fluorescence, higher = more signal.
The target of assay [10] is Luciferin 4-monooxygenase (Photinus pyralis) (UniProt P08659). Put plainly: firefly luciferase enzyme inhibitors, primary screen, biochemical, luminescence, purified enzyme, 2006 set (AID 1141).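 Further: cell-free assay with purified firefly luciferase at 100 ng per well in PBS; test concentration not given here.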 Particulars: SteadyGlo luminescence, 30 min, higher = more signal, called active from +8 up or from −8 down.
Luciferin 4-monooxygenase (Photinus pyralis), sequence (P08659 whole entry, looked up): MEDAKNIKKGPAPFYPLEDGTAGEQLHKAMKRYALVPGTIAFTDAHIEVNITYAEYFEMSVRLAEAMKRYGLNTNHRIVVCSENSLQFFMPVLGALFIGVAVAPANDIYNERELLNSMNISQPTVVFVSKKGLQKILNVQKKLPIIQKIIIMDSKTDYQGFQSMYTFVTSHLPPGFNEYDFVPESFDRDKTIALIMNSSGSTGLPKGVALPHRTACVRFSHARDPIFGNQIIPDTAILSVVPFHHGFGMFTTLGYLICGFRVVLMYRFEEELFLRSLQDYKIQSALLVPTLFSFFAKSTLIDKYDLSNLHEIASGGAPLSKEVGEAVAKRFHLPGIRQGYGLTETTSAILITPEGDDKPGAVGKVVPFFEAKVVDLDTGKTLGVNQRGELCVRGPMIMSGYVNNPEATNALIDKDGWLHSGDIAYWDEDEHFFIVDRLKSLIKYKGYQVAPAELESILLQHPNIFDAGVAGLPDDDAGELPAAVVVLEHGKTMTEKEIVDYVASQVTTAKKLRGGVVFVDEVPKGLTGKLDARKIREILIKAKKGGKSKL

Follistatin (Homo sapiens), sequence (P19883 whole entry, looked up): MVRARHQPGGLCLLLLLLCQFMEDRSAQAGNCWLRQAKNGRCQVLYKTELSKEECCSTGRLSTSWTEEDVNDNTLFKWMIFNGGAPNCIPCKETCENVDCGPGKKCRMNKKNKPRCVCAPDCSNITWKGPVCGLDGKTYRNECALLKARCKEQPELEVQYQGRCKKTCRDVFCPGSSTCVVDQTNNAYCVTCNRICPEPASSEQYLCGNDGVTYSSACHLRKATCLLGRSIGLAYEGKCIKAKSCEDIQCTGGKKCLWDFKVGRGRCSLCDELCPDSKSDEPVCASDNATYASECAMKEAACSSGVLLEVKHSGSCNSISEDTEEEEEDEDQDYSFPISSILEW
Focal adhesion kinase 1 (Homo sapiens), sequence (Q05397 whole entry, looked up): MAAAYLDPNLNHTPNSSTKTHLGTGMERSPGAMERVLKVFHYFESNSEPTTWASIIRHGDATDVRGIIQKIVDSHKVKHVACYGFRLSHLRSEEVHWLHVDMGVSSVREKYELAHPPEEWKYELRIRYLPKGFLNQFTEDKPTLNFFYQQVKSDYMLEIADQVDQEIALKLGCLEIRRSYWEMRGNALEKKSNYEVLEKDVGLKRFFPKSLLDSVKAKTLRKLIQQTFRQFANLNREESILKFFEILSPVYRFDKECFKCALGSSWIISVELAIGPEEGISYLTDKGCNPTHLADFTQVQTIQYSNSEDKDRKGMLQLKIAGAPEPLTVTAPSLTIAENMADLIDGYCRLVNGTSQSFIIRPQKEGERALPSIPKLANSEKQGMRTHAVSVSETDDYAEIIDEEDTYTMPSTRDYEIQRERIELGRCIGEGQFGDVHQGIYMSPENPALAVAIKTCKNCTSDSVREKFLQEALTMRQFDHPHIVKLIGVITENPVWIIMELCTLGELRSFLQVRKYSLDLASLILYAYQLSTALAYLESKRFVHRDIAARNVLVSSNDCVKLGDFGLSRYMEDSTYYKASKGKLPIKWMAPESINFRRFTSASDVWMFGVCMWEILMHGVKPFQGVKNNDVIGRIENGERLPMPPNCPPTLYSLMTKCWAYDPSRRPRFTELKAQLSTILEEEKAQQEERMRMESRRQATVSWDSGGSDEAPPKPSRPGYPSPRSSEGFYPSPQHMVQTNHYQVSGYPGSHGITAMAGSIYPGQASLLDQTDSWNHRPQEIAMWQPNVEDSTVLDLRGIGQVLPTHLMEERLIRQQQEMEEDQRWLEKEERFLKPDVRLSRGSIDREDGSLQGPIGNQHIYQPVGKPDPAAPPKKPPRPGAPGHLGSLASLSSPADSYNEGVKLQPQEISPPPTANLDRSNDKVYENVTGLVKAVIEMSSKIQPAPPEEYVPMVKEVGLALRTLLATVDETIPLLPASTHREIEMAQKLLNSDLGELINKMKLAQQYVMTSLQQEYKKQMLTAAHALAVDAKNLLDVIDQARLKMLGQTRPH
Fibroblast growth factor 2 (Homo sapiens), sequence (P09038 whole entry, looked up): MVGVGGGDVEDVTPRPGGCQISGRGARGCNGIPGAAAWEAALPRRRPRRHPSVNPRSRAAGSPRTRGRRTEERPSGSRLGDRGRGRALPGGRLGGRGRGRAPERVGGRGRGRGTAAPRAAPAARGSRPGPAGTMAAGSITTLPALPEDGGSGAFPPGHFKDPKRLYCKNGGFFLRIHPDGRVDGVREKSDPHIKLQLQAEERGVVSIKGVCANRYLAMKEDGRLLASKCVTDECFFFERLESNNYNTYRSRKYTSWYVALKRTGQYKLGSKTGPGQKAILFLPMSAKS

Take `CC(C)c1ccc(NN2C(C(O)Cc3ccccc3)C=CC3C(=O)N(c4ccccc4)C(=O)C32)cc1` (stereo not given): the composite z-score in [1] was 0.829; in assay [2] it was 1.11; in assay [3], 1.16; in [4], 0.958; in [5], 1.28; in assay [6], -0.0551. Also, the composite z-score in assay [8] came out at 0.441; in assay [9], 0.797. Further, the z-score was -1.24 in [7] and -0.959 (inactive) in assay [10].
On to `CCCCCCCCCCC(O)C1C=CC2C(=O)N(c3ccccc3)C(=O)C2N1Nc1ccccc1F` (stereo not given), for which the composite z-score in [1] was 0.0112; in [2] it was 0.399; in assay [3], 0.674; in assay [4], 0.415; in [5], -0.348; in assay [6] it was -0.591. Besides, the composite z-score was -0.833 in [8] and 0.472 in assay [9]. In addition, the results for the z-score in [7] and in assay [10] were -0.127 and 0.422 (inactive), respectively.
Take `[N-]=[N+]=NCc1ccccc1[C@@H]1OC(c2ccc(OCCCO)cc2)=N[C@]1(Cc1ccccc1)C(=O)NCCN1CCOCC1`: the composite z-score in assay [1] is 1.16; in assay [2], 1.18; in assay [3] it was 0.533; in [4], 0.514; in assay [5] it was 1.31; in [6], 0.41. Besides, the values for the composite z-score in assay [8] and in assay [9] were -0.0059 and 0.721, respectively. Moreover, the figures for the z-score in assay [7] and in assay [10] were 2.27 and -1.94 (inactive), respectively.
In the case of `C[C@@]12COC[C@]13C=C(Br)[C@H](C2)[C@@]1(CO1)C3=O`, the composite z-score was 0.0359 in assay [1]; -1.59 in assay [2]; -0.306 in assay [3]; -0.376 in assay [4]; -0.222 in assay [5]; -0.757 in assay [6]. Besides, the composite z-score is -0.0487 in [8] and -0.388 in [9]. In addition, the z-score is 1.02 in [7] and 0.198 (inactive) in assay [10].
Consider `O=C1C2C=CC(C(O)c3ccc(I)cc3)N(Nc3ccccc3)C2C(=O)N1c1ccccc1` (stereo not given), for which the composite z-score in assay [1] was found to be 1.45; in assay [2] it was 1.19; in [3], 0.83; in assay [4], 0.907; in assay [5] it was 0.862; in [6], 0.0891. For the same compound, the results for the composite z-score in assay [8] and in assay [9] were -0.358 and 1.44, respectively. The figures for the z-score in [7] and in assay [10] were -0.0457 and -0.102 (inactive), respectively.
For `CC(C)[Si]1(C(C)C)OCc2cc(-c3ccc(-c4ccc(Cl)c(Cl)c4)o3)nc(CCc3ccccc3)c21`, the composite z-score in assay [1] was -1.14; in assay [2], -0.122; in assay [3], 0.164; in [4], -0.0058; in [5] it was -0.0289; in [6] it was -0.11. The composite z-score in assay [8] came to 0.0028; in assay [9] it was 0.0809. The z-score was 1.4 in assay [7] and -2.45 (inactive) in assay [10].
As to `COCCOC(=O)N1C(=O)[C@@]2(c3cc(C#CC4(O)CCCCCC4)ccc31)[C@H](C(=O)N1CCN(c3ncccn3)CC1)[C@H]1C(=O)O[C@H](c3ccccc3)[C@H](c3ccccc3)N1[C@@H]2c1ccccc1OCCO`, the composite z-score in assay [1] was found to be 1.29; in assay [2], 1.18; in assay [3] it was 1.1; in assay [4], 0.821; in assay [5], 1.28; in assay [6] it was 1.37. Further, the composite z-score in [8] was found to be 0.883; in assay [9], 0.321. For the same compound, the results for the z-score in [7] and in [10] were -1.04 and -0.348 (inactive), respectively.
`CC(C)C(=C=CC[C@@H](O)c1cccc(OCCO)c1)C[C@@H](O)c1ccccn1`: the composite z-score is 1.39 in assay [1]; -0.0234 in assay [2]; 0.0046 in [3]; -1.15 in assay [4]; 0.484 in [5]; -0.0241 in assay [6]. The composite z-score in assay [8] came to 0.402; in assay [9] it was 0.782. The z-score was 0.386 in assay [7] and 0.179 (inactive) in [10].
Take `O=C1O[C@H](c2ccccc2)[C@H](c2ccccc2)N2[C@H]1[C@@H](C(=O)N1CCCCCCC1)[C@]1(C(=O)Nc3ccc(C#CC4(O)CCCCCC4)cc31)[C@H]2c1ccc(O)cc1`: the composite z-score in assay [1] came to 0.821; in assay [2], 1.22; in assay [3] it was 1.75; in assay [4], 0.545; in assay [5] it was 1.4; in assay [6], 1.37. Also, the composite z-score was 1.27 in assay [8] and 0.757 in assay [9]. In addition, the z-score in assay [7] is 0.706; in assay [10] it was -0.0026 (inactive).
`Cc1ccc(C(C)CC(O)C2C=CC3C(=O)N(c4ccccc4)C(=O)C3N2Nc2ccc(C#N)cc2)o1` (stereo not given): the composite z-score in [1] was found to be 1.21; in assay [2] it was 1.24; in assay [3], 0.175; in assay [4] it was 1.03; in [5], 1.24; in assay [6] it was 0.37. Moreover, the composite z-score in assay [8] came out at 0.0143; in assay [9], 0.586. The z-score in assay [7] is 0.289; in [10], -0.993 (inactive).
`CCOC(=O)C1=CC[C@@H](c2ccccc2)N(S(=O)(=O)c2ccc(C)cc2)[C@H]1c1cccc(OC)c1`: the composite z-score in assay [1] was 0.741; in assay [2], 1.15; in assay [3] it was -0.0106; in assay [4], 0.669; in [5], 0.76; in [6], 0.356. Also, the composite z-score in [8] is -0.245; in assay [9], 0.773. The z-score was 1.96 in assay [7] and 1.56 (inactive) in assay [10].
As for `O=C1OCCC=C[C@H]2OC34C=CCN(c5ccc(Cl)cc5)C(=O)[C@H]3N(CCCCCCO)C(=O)[C@@H]4C12` (stereo not given in full), the composite z-score in [1] is -0.6; in [2] it was -0.611; in assay [3] it was -0.469; in [4], -1.17; in assay [5], -0.841; in assay [6], -1.12. Besides, the composite z-score is -0.831 in [8] and -0.533 in assay [9]. For the same compound, the z-score in assay [7] is 2.21; in assay [10], -1.65 (inactive).
Turning to `COc1ccc([Si](C)(C)[C@H]2[C@H](CC(=O)N3Cc4ccccc4C[C@H]3CO)O[C@@]3(C(=O)N(Cc4ccc(N5C(=O)c6cccc7cccc5c67)cc4)c4ccccc43)[C@@H]2C)cc1`, the composite z-score in assay [1] stood at 0.33; in assay [2] it was 1.15; in assay [3], 1.28; in [4] it was 0.405; in [5], 1.07; in assay [6] it was 1.37. Moreover, the composite z-score worked out at 1.01 in assay [8] and 0.237 in assay [9]. The z-score in assay [7] is 1.34; in assay [10] it was 0.0376 (inactive).
`CCCCC(=C=CC[C@H](O)c1ccc(OCCO)cc1)C[C@H](O)c1cc(Cl)cc(Cl)c1O`: the composite z-score amounted to 0.323 in assay [1]; 0.606 in [2]; 0.0593 in assay [3]; 0.463 in [4]; 0.906 in [5]; 0.807 in assay [6]. Further, the composite z-score came to 0.484 in [8] and 0.776 in assay [9]. Further, the z-score in assay [7] was 0.62; in assay [10] it was -1.39 (inactive).
Take `COCCOC(=O)N1C(=O)[C@@]2(c3cc(C#Cc4ccc(OC)cc4)ccc31)[C@H](C(=O)NC[C@H](O)c1ccccc1)[C@H]1C(=O)O[C@H](c3ccccc3)[C@H](c3ccccc3)N1[C@@H]2c1ccc(OCCO)cc1`: the composite z-score was 1.24 in [1]; 1.2 in assay [2]; -0.103 in [3]; 0.801 in assay [4]; 1.29 in assay [5]; 1.01 in assay [6]. The composite z-score in assay [8] was 1.15; in assay [9] it was 0.815. The z-score was -1.77 in assay [7] and -0.459 (inactive) in assay [10].
In the case of `CO[C@H]1O[C@H](CO)[C@@H](OC(=O)Nc2ccc(C#N)cc2)[C@@H]2OC(=O)[C@H](Cc3cccc(Br)c3)C/C=C/C[C@@H](Cc3cccc(Br)c3)C(=O)O[C@@H]12`, the composite z-score in assay [1] was 1.26; in assay [2], 0.776; in assay [3], -0.611; in [4] it was 0.448; in [5] it was 1.2; in assay [6], 0.707. The composite z-score in [8] was 1.13; in [9], 0.655. For the same compound, the z-score in assay [7] was 1.39; in [10] it was 0.782 (inactive).
